Experiment in all cases: NCI-60 one-dose screen, 48 h (100 = growth as untreated, 0 = no growth, -100 = all killed)
Holding throughout (details): 10 µM unless noted

For assay [1], the system named is SR leukemia.
Assay [2] concerns RPMI-8226 leukemia.
Assay [3] deals with OVCAR-8 ovarian.
For assay [4], the system named is OVCAR-5 ovarian.
Assay [5] deals with OVCAR-4 ovarian.
The test system of assay [6] is SK-OV-3 ovarian.
Assay [7] concerns OVCAR-3 ovarian.
For assay [8], the system named is HS 578T breast.
Assay [9] deals with NCI/ADR-RES ovarian.
Assay [10] deals with IGROV1 ovarian.

About 83,000 compounds went through this panel and 20% of them were active in at least one assay; those are over-represented in the sample as a whole.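 Cell lines were cultured in 96-well plates, exposed to a single compound concentration, and assessed for percent growth 48 hours later.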 Values without a mark were called inactive. The source made the active and inactive calls. Rule for the calls: active = growth percent below 10; inactive = the rest.

`O=C1c2cccc(NCCN=Cc3ccccc3O)c2C(=O)c2c(NCCN=Cc3ccccc3O)cccc21`: the growth in assay [1] is -20.9% (active); in [2] it was -9.08% (active); in assay [3], 17%; in assay [4] it was 15.9%; in assay [5] it was 2.43% (active); in [6], 29%. Also, the growth in [7] is 11.1%; in assay [8], 4.31% (active); in [9], 93.9%.

As to `COc1ccc(CNC(=O)c2c(C)n([O-])c3ccccc3[n+]2=O)cc1`, the growth is 97.4% in assay [1]; 96.3% in [2]; 96.5% in [3]; 89.9% in assay [4]; 97.7% in [5]; 99.3% in assay [6]. For the same compound, the growth was 115% in assay [7], 111% in assay [8] and 54.2% in assay [9].

Regarding `O=C(O)CCC(=O)OC[C@@H](NC(=O)C(Cl)Cl)[C@H](O)c1ccc([N+](=O)[O-])cc1`, the growth was 95.9% in [1]; 89.5% in [2]; 94.4% in [3]; 93.5% in assay [4]; 102% in assay [5]; 107% in assay [6]. The growth was 121% in assay [7] and 111% in assay [8].

With `O=C1C(=O)c2c(nc3ccc(Cl)cn23)-c2ccccc21`, the growth in assay [1] was -86.5% (active); in assay [2] it was -53.7% (active); in assay [3] it was -100% (active); in [4] it was -100% (active); in assay [5], -100% (active); in assay [6], -100% (active). The growth is -96% (active) in [7], -33.8% (active) in assay [8] and -41.1% (active) in [9].

In the case of `C=C1CC[C@@H]2[C@](C)(COC(C)=O)[C@H](OC(C)=O)CC[C@@]2(C)[C@@H]1CC(NCc1ccccc1)C1=CCOC1=O` (stereo partly specified), the growth in [1] was 20.9%; in assay [2] it was 3.18% (active); in assay [3], 28.2%; in assay [4] it was 102%; in assay [5] it was 35.9%; in assay [6], 79.2%. The figures for the growth in [7] and in assay [8] were 31.8% and 86.4%, respectively.

In the case of `C=CCNC(=O)/C(=C/c1cccc([N+](=O)[O-])c1)NC(=O)c1ccccc1`, the growth in assay [1] was 207%; in assay [2] it was 108%; in assay [3], 98.7%; in assay [4], 101%; in assay [5], 99.3%; in [6], 99.9%. Further, the growth is 108% in assay [7], 108% in [8] and 106% in assay [9].

Take `CCCCN1c2nc3ccccc3cc2Sc2cc3ccccc3nc21`: the growth in assay [1] is 76.5%; in assay [2], 78.4%; in [3], 106%; in assay [4] it was 93.6%; in [5], 93.7%; in [6], 112%. The growth in [7] was 294%; in assay [8] it was 99.8%; in assay [9], 106%.

In the case of `CCOC(=O)c1cc2oc(/C=C/c3cc(=O)c4cc(Cl)ccc4o3)cc2[nH]1`, the growth in assay [1] is 87.9%; in [2], 94.3%; in [3], 105%; in assay [4], 89.3%; in [5], 89.6%; in [6], 98.5%. The growth in [7] is 72.3%; in [8], 71.2%; in assay [9], 93.6%.

On to `COc1ccc2c(c1)CC/C(=C\c1ccc(OCC(=O)Nc3nc4ccccc4s3)cc1)C2=O`, for which the growth in assay [1] was 68.4%; in [2], 85.4%; in [3], 98.3%; in [4], 87.8%; in assay [5], 102%; in assay [6], 104%. Moreover, the growth was 116% in [7] and 73.5% in assay [8].

Take `COc1cc(/C=N/NC(=O)c2ccc(C(F)(F)F)nc2Nc2cc(Cl)ccc2C)cc(OC)c1OC`: the growth in assay [1] is 91.8%; in assay [2], 64.7%; in [3] it was 99.8%; in assay [4], 103%; in [5], 104%; in assay [6] it was 106%. Also, the growth is 123% in assay [7], 104% in assay [8] and 98.3% in [9].

In the case of `NC(=O)NS(=O)(=O)c1ccc(N2N=C(C(F)(F)F)CC2c2cc(C(F)(F)F)cc(C(F)(F)F)c2)cc1` (stereo unspecified), the growth in assay [1] was 66.2%; in assay [2], 2.36% (active); in assay [3], 79.8%; in [4], 85.7%; in [5], 69.7%; in [6] it was 93%. In addition, the results for the growth in assay [7], in [8] and in [9] were 69.7%, 66.5% and 77%, respectively.

Consider `CC(=O)Nc1ccc(C(=O)COc2cccc(/C=C3\CCc4ccccc4C3=O)c2)cc1`, for which the growth in assay [1] was 52.4%; in [2], 19.6%; in [3], 88.4%; in assay [4], 104%; in assay [5] it was 83.4%; in assay [6], 95.5%. Further, the growth was 238% in [7], 99.7% in [8] and 83% in assay [9].

With `COC(=O)N/N=C/c1coc2ccc(Cl)cc2c1=O`, the growth was 53.8% in assay [1]; 60.3% in assay [2]; 110% in assay [3]; 95.3% in assay [4]; 97% in assay [5]; 92.3% in [6]. The growth in assay [7] was 63.4%; in assay [8], 92.8%; in assay [9], 99%.

Turning to `O=C(COc1cccc(/C=C2\Cc3ccccc3C2=O)c1)c1ccc(Cl)cc1`, the growth is 111% in assay [1]; 90.2% in assay [2]; 90.4% in assay [3]; 103% in assay [4]; 90.1% in assay [5]; 130% in [6]. Moreover, the growth in assay [7] is 120%; in [8], 102%; in [9], 93.5%.

Take `CCCn1c(N)c(C(=O)CNc2ccc(I)cc2)c(=O)[nH]c1=O`: the growth in assay [1] is 139%; in [2], 29.1%; in assay [3], 49.5%; in assay [4], 137%; in [5] it was 74.4%; in assay [6] it was 56%. Further, the values for the growth in [7], in assay [8] and in [9] were 64.9%, 44.3% and 77.1%, respectively.

In the case of `CCOC(=O)c1sc(NC(=O)COc2cccc(/C=C3\CCc4cc(OC)ccc4C3=O)c2)nc1C`, the growth in assay [1] is -19.4% (active); in assay [2] it was 12.6%; in [3], 73%; in assay [4], 98%; in [5] it was 73.2%; in assay [6], 99%. In addition, the growth in assay [7] is 38.2%; in [8], 91.7%; in [9], 47.7%.

With `CC[n+]1c(/C=C/c2ccc(N3CCCC3)cc2)cccc1/C=C/c1ccc(N2CCCC2)cc1`, the growth in assay [1] was 57.2%; in assay [2], -41.1% (active); in assay [3] it was -87.3% (active); in assay [4], -80.1% (active); in assay [5], -73.8% (active); in assay [6] it was -95.6% (active). Besides, the growth is -90.1% (active) in assay [7], -70.2% (active) in [8] and -68.6% (active) in assay [9].

As for `CC(NNC(=S)N1CCCCCC1)c1ccc2ccccc2n1` (stereo unspecified), the growth in [1] is 34.5%; in assay [2], 56.1%; in assay [3], 18.1%; in assay [4] it was 50.3%; in assay [5], 30.2%; in assay [6], 50.9%. Moreover, the growth is 47.4% in assay [7], 78.5% in assay [8] and 20.8% in [9].

As to `COc1ccc(CNC(=O)c2c(C)n([O-])c3ccc(OC)cc3[n+]2=O)cc1`, the growth in assay [1] is 90.4%; in assay [2], 94%; in assay [3], 87%; in assay [4], 103%; in assay [5], 105%; in assay [6] it was 126%. For the same compound, the growth in assay [7] was 187%; in [8], 108%; in assay [9] it was 21.3%.

In the case of `CC(C)=CCCC(C)c1ccc(C)c2c1OCN(CC1CCNCC1)C2` (stereo unspecified), the growth was -8.52% (active) in assay [1]; 23.7% in [2]; 75.3% in assay [3]; 81.1% in assay [4]; 91.7% in assay [5]; 87% in [6]. Moreover, the growth in [7] was 77.2%; in assay [8] it was 64.3%; in assay [9] it was 83.5%.

Turning to `O=C(O)CCNS(=O)(=O)c1ccc(-c2ccccc2)cc1`, the growth in assay [1] is 88.9%; in assay [2] it was 69%; in assay [3] it was 97.7%; in [4] it was 107%; in assay [5], 101%; in [6] it was 107%. Besides, the growth is 114% in assay [7], 9.34% (active) in assay [8] and 108% in assay [9].

For `Fc1ccccc1C1c2ccccc2-c2nccn21` (stereo unspecified), the growth in [1] was 78.1%; in assay [2], 80.3%; in [3] it was 95.8%; in assay [4], 96.3%; in assay [5], 90%; in assay [6], 109%. Besides, the growth was 96.7% in [7] and 98.8% in assay [8].

`COC(=O)C1CCN(S(=O)(=O)c2ccc(-c3ccccc3)cc2)CC1`: the growth was 75.7% in [1]; 144% in assay [2]; 81.6% in assay [3]; 106% in [4]; 103% in [5]; 98.4% in assay [6]. Also, the growth in assay [7] was 114%; in assay [8], 117%; in assay [9], 116%.

For the compound `O=C(COc1ccc(/C=C2\Oc3ccc4ccccc4c3C2=O)cc1)c1ccc([N+](=O)[O-])cc1`, the growth was 29% in [1]; 61.9% in [2]; 91.1% in [3]; 103% in assay [4]; 102% in assay [5]; 103% in assay [6]. Moreover, the growth is 158% in assay [7] and 105% in [8].

On to `CC[C@H]1CN2CCc3cc(OC)c(OC)cc3C2C[C@@H]1CC1NCCc2cc(OC)c(OC)cc21` (stereo partly specified), for which the growth is -9.39% (active) in [1]; -41% (active) in assay [2]; -20.6% (active) in assay [3]; -12% (active) in [4]; -9.56% (active) in assay [5]; -1.2% (active) in assay [6]. For the same compound, the growth in assay [7] was -30.9% (active); in assay [8] it was -12% (active); in [9], -9.95% (active).

As for `O=C(COc1ccc(/C=C2\Oc3ccc4ccccc4c3C2=O)cc1)c1ccc(Cl)cc1`, the growth is 26.8% in assay [1]; 62.1% in assay [2]; 100% in assay [3]; 113% in [4]; 94.6% in assay [5]; 104% in [6]. For the same compound, the growth in assay [7] is 127%; in assay [8], 91.7%; in assay [9] it was 107%.

In the case of `O=C(CNC(=O)c1cccc2ccccc12)Nc1ccccc1Cc1ccccc1`, the growth in assay [1] is 18.8% [5 µM]; in [2] it was 39.1% [5 µM]; in assay [3] it was 37.6% [5 µM]; in assay [4], 66.4% [5 µM]; in assay [5] it was 81.2% [5 µM]; in assay [6], 45% [5 µM]. The growth is 53% [5 µM] in assay [10], 15.5% [5 µM] in [7] and 17% [5 µM] in assay [9].

Turning to `Cc1ccc(OCC(=O)Nc2ccc(Oc3ccccc3)cc2)c([N+](=O)[O-])n1`, the growth in assay [1] was 82.6%; in assay [2] it was 50.7%; in [3] it was 79%; in [4], 84.4%; in assay [5], 77.4%; in [6] it was 71.9%. In addition, the growth was 88.7% in [7], 113% in assay [8] and 43.7% in assay [9].

Take `COc1ccc2cc(-c3nc4ccccc4[nH]3)c(=O)oc2c1`: the growth is 36.5% in [1]; 115% in assay [2]; 101% in assay [3]; 101% in assay [4]; 99.3% in assay [5]; 104% in [6]. In addition, the growth in assay [7] is 106%; in [8], 125%; in assay [9], 93%.

The values above are taken from PubChem BioAssay (NCI).
